Key:
Assay in all cases: protein domain microarray probed with biotinylated miRNA; Domain array: 20 mM Tris-HCl pH 7.4, 200 mM KCl, 0.2 mM EDTA, 0.05% NP40, 2 ug/ul heparin, overnight 4 C. ORF array: PBS pH 7.0 with RNase inhibitor, 100 ng RNA; high values mean tight binding
Conditions in all cases: ssRNA
DAZL = target: T1, DAZL (Homo sapiens, UniProt Q92904)
T1 sequence: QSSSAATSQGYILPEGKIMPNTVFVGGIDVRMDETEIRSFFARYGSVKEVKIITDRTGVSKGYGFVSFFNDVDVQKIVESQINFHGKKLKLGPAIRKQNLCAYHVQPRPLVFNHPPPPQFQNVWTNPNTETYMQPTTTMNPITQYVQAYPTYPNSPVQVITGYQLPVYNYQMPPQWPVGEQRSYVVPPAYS

NOL8 = target: T2, NOL8 (Homo sapiens, UniProt Q76FK4)
T2 sequence: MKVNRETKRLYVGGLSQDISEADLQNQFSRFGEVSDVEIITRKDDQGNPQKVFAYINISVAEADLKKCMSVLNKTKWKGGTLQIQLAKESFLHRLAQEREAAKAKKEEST

hnRNP-A0 = target: T3, hnRNP-A0 (Homo sapiens, UniProt Q13151)
T3 sequence: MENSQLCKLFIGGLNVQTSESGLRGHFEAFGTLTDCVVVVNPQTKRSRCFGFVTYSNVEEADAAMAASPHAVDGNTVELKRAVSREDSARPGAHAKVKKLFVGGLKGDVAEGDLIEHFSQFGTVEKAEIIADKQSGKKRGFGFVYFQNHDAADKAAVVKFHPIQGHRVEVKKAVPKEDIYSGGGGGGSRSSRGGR

NeuN = target: T4, NeuN (Homo sapiens, UniProt A6NFN3)
T4 sequence: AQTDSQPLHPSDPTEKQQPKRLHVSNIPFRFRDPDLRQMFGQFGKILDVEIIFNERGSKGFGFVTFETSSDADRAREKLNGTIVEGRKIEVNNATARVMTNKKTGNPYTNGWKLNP

hnRNP-2H9 = target: T5, hnRNP-2H9 (Homo sapiens, UniProt P31942)
T5 sequence: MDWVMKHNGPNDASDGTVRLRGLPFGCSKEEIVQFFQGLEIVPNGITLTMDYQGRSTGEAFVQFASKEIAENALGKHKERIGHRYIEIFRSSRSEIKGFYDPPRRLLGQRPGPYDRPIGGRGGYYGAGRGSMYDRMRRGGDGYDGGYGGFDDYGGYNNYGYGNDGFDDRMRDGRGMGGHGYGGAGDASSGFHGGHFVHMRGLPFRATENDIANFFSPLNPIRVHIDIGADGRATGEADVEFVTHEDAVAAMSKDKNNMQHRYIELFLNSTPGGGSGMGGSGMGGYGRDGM

CPEB4 = target: T6, CPEB4 (Homo sapiens, UniProt Q17RY0)
T6 sequence: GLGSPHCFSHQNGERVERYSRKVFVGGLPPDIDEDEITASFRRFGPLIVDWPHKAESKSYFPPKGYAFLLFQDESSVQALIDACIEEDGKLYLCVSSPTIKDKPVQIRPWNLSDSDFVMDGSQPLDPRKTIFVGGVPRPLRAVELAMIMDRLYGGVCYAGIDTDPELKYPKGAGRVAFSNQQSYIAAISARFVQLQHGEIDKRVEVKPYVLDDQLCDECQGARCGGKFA

CELF5(3) = CELF5(3) (Homo sapiens, UniProt Q8N6W0)
Sequence of CELF5(3) (Q8N6W0 376-485): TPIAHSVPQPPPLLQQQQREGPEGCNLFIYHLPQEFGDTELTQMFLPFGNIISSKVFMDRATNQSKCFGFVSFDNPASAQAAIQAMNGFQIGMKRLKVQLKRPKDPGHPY

CPEB1 = CPEB1 (Homo sapiens, UniProt Q9BZB8)
Sequence of CPEB1 (Q9BZB8 290-531): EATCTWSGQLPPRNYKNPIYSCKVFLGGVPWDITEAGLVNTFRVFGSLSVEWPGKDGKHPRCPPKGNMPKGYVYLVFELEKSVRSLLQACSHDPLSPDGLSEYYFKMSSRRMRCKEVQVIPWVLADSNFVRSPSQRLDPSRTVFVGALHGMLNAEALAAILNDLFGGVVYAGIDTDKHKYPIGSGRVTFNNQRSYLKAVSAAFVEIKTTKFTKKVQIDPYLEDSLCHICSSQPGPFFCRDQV

MYEF2(3) = target: T7, MYEF2(3) (Homo sapiens, UniProt Q9P2K5)
T7 sequence: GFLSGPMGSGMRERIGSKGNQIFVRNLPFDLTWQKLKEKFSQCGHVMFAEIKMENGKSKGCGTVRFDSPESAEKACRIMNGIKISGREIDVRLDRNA

CstF-64T = target: T8, CstF-64T (Homo sapiens, UniProt Q9H0L4)
T8 sequence: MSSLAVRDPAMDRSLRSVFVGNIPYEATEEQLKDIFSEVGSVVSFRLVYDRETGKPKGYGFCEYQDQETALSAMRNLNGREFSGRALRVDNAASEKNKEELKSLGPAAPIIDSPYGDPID

Musashi-1 = Musashi-1 (Homo sapiens, UniProt O43347)
Sequence of Musashi-1 (O43347 1-203): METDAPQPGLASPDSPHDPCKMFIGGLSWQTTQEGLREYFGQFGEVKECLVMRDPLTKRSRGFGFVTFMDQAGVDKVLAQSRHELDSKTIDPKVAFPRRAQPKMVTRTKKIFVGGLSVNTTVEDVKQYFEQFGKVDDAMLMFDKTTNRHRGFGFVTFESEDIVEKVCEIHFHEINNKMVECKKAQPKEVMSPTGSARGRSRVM

FIR = FIR (Homo sapiens, UniProt Q9UHX1)
Sequence of FIR (Q9UHX1 110-559): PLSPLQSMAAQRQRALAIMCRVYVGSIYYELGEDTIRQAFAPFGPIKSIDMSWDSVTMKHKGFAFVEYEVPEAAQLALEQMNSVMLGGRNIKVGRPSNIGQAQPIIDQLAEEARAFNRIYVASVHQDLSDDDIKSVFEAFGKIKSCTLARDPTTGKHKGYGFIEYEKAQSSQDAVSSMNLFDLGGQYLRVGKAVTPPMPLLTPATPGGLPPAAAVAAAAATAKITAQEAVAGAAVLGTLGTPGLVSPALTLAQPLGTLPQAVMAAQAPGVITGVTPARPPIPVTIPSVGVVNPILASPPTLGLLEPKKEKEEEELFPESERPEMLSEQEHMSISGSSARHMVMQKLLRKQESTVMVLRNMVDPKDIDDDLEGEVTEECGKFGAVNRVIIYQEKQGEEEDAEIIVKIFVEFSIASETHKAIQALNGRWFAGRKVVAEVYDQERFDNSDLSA

HNRNPCP5 = HNRNPCP5 (Homo sapiens, UniProt B2RXH8)
Sequence of HNRNPCP5 (B2RXH8 1-110): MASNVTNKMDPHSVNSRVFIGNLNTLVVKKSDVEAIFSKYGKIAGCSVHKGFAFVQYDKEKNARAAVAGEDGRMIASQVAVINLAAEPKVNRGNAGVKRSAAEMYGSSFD

hnRNP-F = target: T9, hnRNP-F (Homo sapiens, UniProt P52597)
T9 sequence: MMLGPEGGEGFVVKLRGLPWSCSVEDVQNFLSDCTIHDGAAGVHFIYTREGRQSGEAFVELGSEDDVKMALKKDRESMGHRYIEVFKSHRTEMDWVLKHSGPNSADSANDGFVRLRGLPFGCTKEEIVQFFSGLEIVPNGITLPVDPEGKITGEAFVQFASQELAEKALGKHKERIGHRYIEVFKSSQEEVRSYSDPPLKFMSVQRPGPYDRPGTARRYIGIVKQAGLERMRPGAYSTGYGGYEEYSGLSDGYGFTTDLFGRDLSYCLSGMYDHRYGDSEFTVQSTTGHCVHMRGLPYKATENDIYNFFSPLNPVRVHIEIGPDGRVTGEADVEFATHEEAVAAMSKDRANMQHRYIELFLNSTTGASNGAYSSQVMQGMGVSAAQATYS

IGF2BP1 = IGF2BP1 (Homo sapiens, UniProt Q9NZI8)
Sequence of IGF2BP1 (Q9NZI8 1-176): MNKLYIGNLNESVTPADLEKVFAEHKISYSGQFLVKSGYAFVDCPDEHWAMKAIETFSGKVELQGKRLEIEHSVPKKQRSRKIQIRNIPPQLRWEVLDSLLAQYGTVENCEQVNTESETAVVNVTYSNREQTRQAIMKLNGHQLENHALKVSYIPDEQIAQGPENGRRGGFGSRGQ

GRSF1 = target: T10, GRSF1 (Homo sapiens, UniProt Q12849)
T10 sequence: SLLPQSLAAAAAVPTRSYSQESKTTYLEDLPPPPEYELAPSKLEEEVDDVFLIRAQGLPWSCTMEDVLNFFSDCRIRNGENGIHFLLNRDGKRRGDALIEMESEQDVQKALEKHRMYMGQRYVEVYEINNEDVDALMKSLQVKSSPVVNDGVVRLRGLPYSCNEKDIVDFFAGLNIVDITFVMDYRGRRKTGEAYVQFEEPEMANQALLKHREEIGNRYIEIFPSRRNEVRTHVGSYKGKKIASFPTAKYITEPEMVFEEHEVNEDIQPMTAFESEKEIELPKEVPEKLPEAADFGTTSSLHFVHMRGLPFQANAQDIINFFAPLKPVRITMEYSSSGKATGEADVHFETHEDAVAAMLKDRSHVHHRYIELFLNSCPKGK

hnRNP-I(3-4) = hnRNP-I(3-4) (Homo sapiens, UniProt P26599)
Sequence of hnRNP-I(3-4) (P26599 346-557): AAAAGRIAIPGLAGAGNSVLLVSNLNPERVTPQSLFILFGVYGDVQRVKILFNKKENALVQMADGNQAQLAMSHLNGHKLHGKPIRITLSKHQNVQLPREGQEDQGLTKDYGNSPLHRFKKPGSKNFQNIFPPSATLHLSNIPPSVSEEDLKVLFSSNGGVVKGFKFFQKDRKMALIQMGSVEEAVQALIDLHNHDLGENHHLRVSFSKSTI

ENOX2 = target: T11, ENOX2 (Homo sapiens, UniProt Q16206)
T11 sequence: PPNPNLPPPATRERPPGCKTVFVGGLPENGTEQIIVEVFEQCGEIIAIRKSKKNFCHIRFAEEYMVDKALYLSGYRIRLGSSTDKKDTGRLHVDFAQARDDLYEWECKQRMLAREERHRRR

TAT-SF1 = target: T12, TAT-SF1 (Homo sapiens, UniProt O43719)
T12 sequence: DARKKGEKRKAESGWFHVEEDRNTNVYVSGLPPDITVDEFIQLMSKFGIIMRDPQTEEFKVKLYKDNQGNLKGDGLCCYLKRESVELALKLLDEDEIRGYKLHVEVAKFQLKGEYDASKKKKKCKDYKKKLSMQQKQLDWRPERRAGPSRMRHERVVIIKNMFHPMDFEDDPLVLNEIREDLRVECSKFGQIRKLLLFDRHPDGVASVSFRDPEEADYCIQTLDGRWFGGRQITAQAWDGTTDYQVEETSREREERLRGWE

AKAP1 = target: T13, AKAP1 (Homo sapiens, UniProt Q92667)
T13 sequence: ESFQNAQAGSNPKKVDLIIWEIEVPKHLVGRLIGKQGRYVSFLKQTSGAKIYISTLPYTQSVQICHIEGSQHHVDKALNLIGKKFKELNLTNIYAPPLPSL

| Sequence | binding signal (DAZL) | binding signal (NOL8) | binding signal (hnRNP-A0) | binding signal (NeuN) | binding signal (hnRNP-2H9) | binding signal (CPEB4) | binding signal (CELF5(3)) | binding signal (CPEB1) | binding signal (MYEF2(3)) | binding signal (CstF-64T) | binding signal (Musashi-1) | binding signal (FIR) | binding signal (HNRNPCP5) | binding signal (hnRNP-F) | binding signal (IGF2BP1) | binding signal (GRSF1) | binding signal (hnRNP-I(3-4)) | binding signal (ENOX2) | binding signal (TAT-SF1) | binding signal (AKAP1) |
| --- | --- | --- | --- | --- | --- | --- | --- | --- | --- | --- | --- | --- | --- | --- | --- | --- | --- | --- | --- | --- |
| CAGUGCAAUGAUGAAAGGGCAU | 42.2 ± 30.1 fluorescence intensity | 34.8 ± 9.25 fluorescence intensity | 990 ± 34.9 fluorescence intensity | 2230 ± 258 fluorescence intensity | 533 ± 18.5 fluorescence intensity | 55.3 ± 15.5 fluorescence intensity | 378 ± 41 fluorescence intensity | 186 ± 8.15 fluorescence intensity | 261.9 ± 2.02 fluorescence intensity | 418 ± 14.4 fluorescence intensity | 1460 ± 30.9 fluorescence intensity | 384 ± 26.4 fluorescence intensity | 42.4 ± 3.23 fluorescence intensity | 1670 ± 29.4 fluorescence intensity | 32.4 ± 2.43 fluorescence intensity | 2340 ± 154 fluorescence intensity | 401.7 ± 2.43 fluorescence intensity | 54.1 ± 16.7 fluorescence intensity | 90 ± 1.75 fluorescence intensity | 47.9 ± 2.28 fluorescence intensity |
| UGAGGUAGUAGGUUGUAUGGUU | 303 ± 13.1 fluorescence intensity | 49 ± 3.09 fluorescence intensity | 2280 ± 31.4 fluorescence intensity | 2130 ± 66 fluorescence intensity | 368 ± 23.9 fluorescence intensity | 148 ± 21.1 fluorescence intensity | 1000 ± 43 fluorescence intensity | 312 ± 54.2 fluorescence intensity | 560 ± 17.7 fluorescence intensity | 853 ± 47 fluorescence intensity | 2400 ± 10.1 fluorescence intensity | 1510 ± 21.2 fluorescence intensity | 65.5 ± 1.7 fluorescence intensity | 953.1 ± 0.948 fluorescence intensity | 43 ± 9.13 fluorescence intensity | 2945 ± 11.9 fluorescence intensity | 934 ± 43.3 fluorescence intensity | 74.91 ± 0.417 fluorescence intensity | 116 ± 5.61 fluorescence intensity | 102 ± 9.24 fluorescence intensity |
| UAGCUUAUCAGACUGAUGUUGA | 238 ± 9.04 fluorescence intensity |  | 153 ± 38.7 fluorescence intensity | 1430 ± 113 fluorescence intensity |  | 52.4 ± 15.6 fluorescence intensity | 118 ± 40.8 fluorescence intensity | 37.9 ± 2.09 fluorescence intensity | 39.3 ± 2.37 fluorescence intensity | 109 ± 3.13 fluorescence intensity | 156 ± 11 fluorescence intensity | 1240 ± 132 fluorescence intensity | 23.4 ± 0.714 fluorescence intensity | 25.7 ± 1.8 fluorescence intensity | 23 ± 0.714 fluorescence intensity | 39.7 ± 8.15 fluorescence intensity | 230 ± 15.3 fluorescence intensity |  |  |  |
